The target of experiment [1] is Myc proto-oncogene protein (Homo sapiens) (UniProt P01106). Briefly: ATG_Myc_CIS: Attagene CIS-FACTORIAL HepG2 Assay for human Myelocytomatosis (Myc) Proto-Oncogene Transcription Factor (AID 2282990). The note with it: HepG2, Attagene cis-reporter transcription factor activity; actives raise or lower the signal. In a few lines: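 Read-out: fluorescent reporter mRNA fragments resolved by capillary electrophoresis after RT-PCR. Human HepG2 liver cells carried transfected cis-element reporter units and were dosed for 24 h. Gain or loss of signal fitted relative to DMSO baseline.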
Myc proto-oncogene protein (Homo sapiens), sequence (P01106 whole entry, looked up, the tested form may be a part): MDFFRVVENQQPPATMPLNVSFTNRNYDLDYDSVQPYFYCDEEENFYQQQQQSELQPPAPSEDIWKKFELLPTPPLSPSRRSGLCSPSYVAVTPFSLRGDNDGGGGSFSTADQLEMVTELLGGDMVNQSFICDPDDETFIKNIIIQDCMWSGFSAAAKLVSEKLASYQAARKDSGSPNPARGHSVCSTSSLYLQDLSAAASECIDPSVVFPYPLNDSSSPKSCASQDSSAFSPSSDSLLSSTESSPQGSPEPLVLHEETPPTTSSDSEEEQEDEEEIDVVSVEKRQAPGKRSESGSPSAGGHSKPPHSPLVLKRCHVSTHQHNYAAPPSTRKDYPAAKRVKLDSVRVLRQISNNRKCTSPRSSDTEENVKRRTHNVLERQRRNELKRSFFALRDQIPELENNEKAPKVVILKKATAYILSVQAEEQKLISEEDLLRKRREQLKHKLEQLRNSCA

Experiment [2] can be described thus: ATG_NF_kB_CIS: Attagene CIS-FACTORIAL HepG2 Assay for human Nuclear Factor Kappa B (NF-kB) (AID 2282991). The note with it: HepG2 Attagene cis-factorial NF-kB reporter mRNA; actives raise or lower the signal. In a few lines: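 Read-out: reporter transcript levels quantified by RT-PCR plus capillary electrophoresis of 6-FAM-labelled, HpaI-cut fragments. Transfected HepG2 cells, 24 h compound exposure, endogenous NF-kB-driven cis element; gain or loss scored versus DMSO.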

A short description of experiment [3]: ATG_NRF2_ARE_CIS: Attagene CIS-FACTORIAL HepG2 Assay for human Nuclear Factor Erythroid 2 Related Factor 2 (NFR2) response to Antioxidant Response Elements (ARE) (AID 2282992). As to conditions: HepG2 Attagene ARE/NRF2 reporter, transcription factor activity; actives raise or lower the signal. In a few lines:
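Endogenous transcription factor activity in human liver HepG2 cells is tracked via a cis-element-driven reporter within a multiplexed set. mRNA induction is read by RT-PCR and capillary electrophoresis after 24 h, with DMSO as baseline.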

The nature of experiment [4]: ATG_Oct_MLP_CIS: Attagene CIS-FACTORIAL HepG2 Assay for human Octamer-Binding Transcription Factor (Oct) (AID 2282993). As to conditions: HepG2 Attagene cis-factorial Oct reporter, mRNA; actives raise or lower the signal. A digest of the protocol: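 Cells of the HepG2 line express promoter-controlled reporter sequences whose mRNA levels, after 24 h treatment, are measured by RT-PCR and capillary electrophoresis. Increases and decreases are scored relative to DMSO.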

Experiment [5] is described as follows: BSK_3C_TissueFactor: BioMAP Diversity Plus: 3C Assay for Tissue Factor Biomarker Activity (AID 2282997). The note with it: BioMAP 3C HUVEC, tissue factor biomarker readout; actives raise or lower the signal. In a few lines:
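Tissue factor on primary human umbilical vein endothelium was read by ELISA 24 h after dosing, gain or loss relative to DMSO. Cytotoxicity ran alongside via SRB (0.1%, TCA-fixed, 560 nm).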

Experiment [6] can be described thus: BSK_3C_uPAR: BioMAP Diversity Plus: 3C Assay for Urokinase-type plasminogen activator receptor (uPAR) Biomarker Activity (AID 2282998). As to conditions: BioMAP 3C HUVEC, uPAR biomarker ELISA; actives raise or lower the signal. A digest of the protocol: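 Endothelial primary cells of human umbilical vein origin received test chemical; 24 h later uPAR was assayed by ELISA. Fitting was bidirectional, DMSO as negative control.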
A general note: An ELISA detects its analyte on a solid surface through an enzyme-linked reagent.

The nature of experiment [7]: BSK_3C_VCAM1: BioMAP Diversity Plus: 3C Assay for Vascular cell adhesion molecule 1 (VCAM1) Biomarker Activity (AID 2282999). The note with it: BioMAP 3C HUVEC, VCAM1 ELISA, cytokine-stimulated; actives raise or lower the signal. A digest of the protocol:
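HUVEC primary cells, 24 h compound exposure; VCAM-1 by ELISA; gain/loss of signal fitted bidirectionally vs DMSO baseline.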

A short description of experiment [8]: BSK_4H_Eotaxin3: BioMAP Diversity Plus: 4H Assay for Eotaxin 3 Biomarker Activity (AID 2283000).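 For Outcome: CCL26 protein level quantified by ELISA in parallel with SRB cytotoxicity check.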 The note with it: primary human endothelial cells (HUVEC); actives raise or lower the signal. A digest of the protocol: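 Human umbilical vein endothelial cells (BSK_4H system) dosed with test chemical; Eotaxin-3 (CCL26) measured by ELISA 24 h after dosing. Bidirectional curve fitting relative to DMSO negative control as baseline.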

Read-out in experiment [9]: Intercellular Adhesion Molecule 1 (ICAM1), ICAM1 (gene 3383)
Briefly: BSK_3C_ICAM1: BioMAP Diversity Plus: 3C Assay for Intercellular Adhesion Molecule 1 (ICAM1) Biomarker Activity (AID 2283003). As to conditions: primary human endothelial cells (HUVEC); actives raise or lower the signal. A digest of the protocol: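 Using DMSO as baseline, bidirectional curve fitting was applied to ICAM-1 ELISA signals from HUVEC in the 3C system, measured 24 h after compound addition.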

A short description of experiment [10]: BSK_3C_Proliferation: Cell Proliferation Assessment in the BioMAP Diversity Plus: 3C Assay (AID 2283006).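 For AC50: potency may reflect either rise or fall in cell number versus DMSO.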 The note with it: primary human endothelial cells (HUVEC). A digest of the protocol: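 Measured here: sulforhodamine B (0.1%) staining of TCA-fixed sub-confluent umbilical vein endothelial cultures 48 h post-dosing, absorbance 560 nm. DMSO served as negative control and baseline; both signal gain and loss were modelled.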

In experiment [11] the target is Peroxisome proliferator-activated receptor gamma (Homo sapiens) (UniProt P37231). Briefly: ATG_PPARg_TRANS: Attagene TRANS-FACTORIAL HepG2 Assay for human Peroxisome Proliferator-activated Receptor-gamma (PPARg) (AID 2283007; active = hit-call score of the fitted dose curve at least 0.9, where 1 is the maximum). In a few lines: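 Read-out: reporter mRNA induction, detected by fluorescence after RT-PCR and capillary electrophoresis. Transiently transfected human HepG2 liver cells carrying a chimeric NR-Gal4 construct were dosed for 24 h; activity was fitted upward relative to DMSO.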
Peroxisome proliferator-activated receptor gamma (Homo sapiens), sequence (P37231 whole entry, looked up, the tested form may be a part): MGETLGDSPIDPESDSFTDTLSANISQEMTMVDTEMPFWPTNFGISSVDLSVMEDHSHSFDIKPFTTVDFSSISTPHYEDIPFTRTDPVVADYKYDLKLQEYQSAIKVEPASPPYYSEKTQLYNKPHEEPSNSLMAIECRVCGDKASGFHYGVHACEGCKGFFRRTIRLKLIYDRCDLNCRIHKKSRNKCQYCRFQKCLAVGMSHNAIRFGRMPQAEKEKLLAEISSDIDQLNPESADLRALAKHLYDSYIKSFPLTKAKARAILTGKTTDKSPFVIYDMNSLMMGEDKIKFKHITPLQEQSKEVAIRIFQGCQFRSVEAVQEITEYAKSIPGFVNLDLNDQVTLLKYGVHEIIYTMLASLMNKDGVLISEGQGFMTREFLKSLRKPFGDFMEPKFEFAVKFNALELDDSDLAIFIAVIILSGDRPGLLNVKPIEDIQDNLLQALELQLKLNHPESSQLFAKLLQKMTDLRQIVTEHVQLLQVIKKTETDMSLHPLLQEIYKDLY

The target in experiment [12] is Nuclear receptor subfamily 1 group I member 2 (Homo sapiens) (UniProt O75469). As to the kind of experiment: ATG_PXR_TRANS: Attagene TRANS-FACTORIAL HepG2 Assay for human Pregnane X Receptor (PXR) (AID 2283008; active = hit-call score of the fitted dose curve at least 0.9, where 1 is the maximum). A digest of the protocol: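 HepG2 transfected (FuGene 6) with GAL4-UAS reporter units + PXR-Gal4 chimera; dosed 24 h. Total RNA → oligo(dT) RT → PCR → 6-FAM primer extension → HpaI cut → CE. Gain-of-signal vs DMSO.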
Nuclear receptor subfamily 1 group I member 2 (Homo sapiens), sequence (O75469 whole entry, looked up, the tested form may be a part): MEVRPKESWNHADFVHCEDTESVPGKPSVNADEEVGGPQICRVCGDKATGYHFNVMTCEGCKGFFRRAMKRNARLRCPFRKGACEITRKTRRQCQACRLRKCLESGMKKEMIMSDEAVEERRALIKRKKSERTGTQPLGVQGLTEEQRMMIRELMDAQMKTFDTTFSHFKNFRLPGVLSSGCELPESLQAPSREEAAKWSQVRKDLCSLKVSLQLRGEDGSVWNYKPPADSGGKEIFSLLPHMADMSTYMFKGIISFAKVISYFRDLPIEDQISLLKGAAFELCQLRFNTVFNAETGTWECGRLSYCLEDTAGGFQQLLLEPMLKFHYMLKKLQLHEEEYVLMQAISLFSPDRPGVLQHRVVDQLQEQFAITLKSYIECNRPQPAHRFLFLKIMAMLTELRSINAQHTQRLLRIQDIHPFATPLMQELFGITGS

In experiment [13] the target is human RAR-related Orphan Receptor beta (RORb), RORB (gene 6096) (UniProt Q92753). Briefly: ATG_RORb_TRANS: Attagene TRANS-FACTORIAL HepG2 Assay for human RAR-related Orphan Receptor beta (RORb) (AID 2283010; active = hit-call score of the fitted dose curve at least 0.9, where 1 is the maximum). In a few lines:
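Multiplexed transcription-factor reporter assay: HepG2 cells transiently carrying NR-Gal4/GAL4-UAS constructs, 24 h treatment, mRNA quantified by RT-PCR plus capillary electrophoresis fluorescence; activity scored as induction over DMSO.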

Experiment [14] concerns the target human Peroxisome Proliferator-activated Receptor alpha (PPARa), PPARA (gene 5465) (UniProt Q07869). As to the kind of experiment: ATG_PPARa_TRANS: Attagene TRANS-FACTORIAL HepG2 Assay for human Peroxisome Proliferator-activated Receptor alpha (PPARa) (AID 2283001; active = hit-call score of the fitted dose curve at least 0.9, where 1 is the maximum). In a few lines: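 Transient HepG2 transfection, GAL4-UAS reporters, NR-Gal4 chimeras; 24 h compound exposure. Readout: reporter transcripts by RT-PCR, 6-FAM primer extension, HpaI digest, capillary electrophoresis. Positive direction vs DMSO baseline.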

Experiment [15] concerns the target human RAR-related Orphan Receptor gamma (RORg), RORC (gene 6097) (UniProt P51449). As to the kind of experiment: ATG_RORg_TRANS: Attagene TRANS-FACTORIAL HepG2 Assay for human RAR-related Orphan Receptor gamma (RORg) (AID 2283011; active = hit-call score of the fitted dose curve at least 0.9, where 1 is the maximum). In a few lines: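 Reporter transcripts from a transfected RORg-GAL4 chimera in HepG2 cells were quantified 24 h after dosing by RT-PCR, 6-FAM labelling, HpaI digestion and capillary electrophoresis; increases over DMSO baseline were fitted.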

Experiment [16] addresses Retinoic acid receptor alpha (Homo sapiens) (UniProt P10276). As to the kind of experiment: ATG_RARa_TRANS: Attagene TRANS-FACTORIAL HepG2 Assay for human Retinoic Acid Receptor alpha (RARa) (AID 2283005; active = hit-call score of the fitted dose curve at least 0.9, where 1 is the maximum). In a few lines:
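HepG2 transiently transfected with multiplex GAL4-UAS reporter units including a human RARa–GAL4 chimera; 24 h compound exposure. Reporter mRNA quantified by RT-PCR, 6-FAM labeling and capillary electrophoresis; gain of signal versus DMSO.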

Experiment [17] has as its target human Retinoic Acid Receptor gamma (RARg), RARG (gene 5916) (UniProt P13631). As to the kind of experiment: ATG_RARg_TRANS: Attagene TRANS-FACTORIAL HepG2 Assay for human Retinoic Acid Receptor gamma (RARg) (AID 2283009; active = hit-call score of the fitted dose curve at least 0.9, where 1 is the maximum). In a few lines:
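Gain-of-signal relative to DMSO is reported from fluorescent capillary electrophoresis of RT-PCR reporter products. These came from HepG2 cells expressing transfected RARg-GAL4 chimeras with UAS reporters, harvested 24 h after dosing.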

Outcome and AC50 data for eight compounds are collected here from PubChem BioAssay (EPA / NIEHS).

Molecules are shown by their SMILES. Inconclusive results are not listed. Calls of active or inactive are those of the source. Rule for the calls, unless noted: active = hit-call score of the fitted dose curve at least 0.9, where 1 is the maximum; inactive = score below 0.9.

As a reminder, the AC50 is the midpoint of the concentration-response curve, whichever way the signal moves.

human RAR-related Orphan Receptor gamma (RORg), RORC (gene 6097), sequence (P51449 whole entry, looked up, the tested form may be a part): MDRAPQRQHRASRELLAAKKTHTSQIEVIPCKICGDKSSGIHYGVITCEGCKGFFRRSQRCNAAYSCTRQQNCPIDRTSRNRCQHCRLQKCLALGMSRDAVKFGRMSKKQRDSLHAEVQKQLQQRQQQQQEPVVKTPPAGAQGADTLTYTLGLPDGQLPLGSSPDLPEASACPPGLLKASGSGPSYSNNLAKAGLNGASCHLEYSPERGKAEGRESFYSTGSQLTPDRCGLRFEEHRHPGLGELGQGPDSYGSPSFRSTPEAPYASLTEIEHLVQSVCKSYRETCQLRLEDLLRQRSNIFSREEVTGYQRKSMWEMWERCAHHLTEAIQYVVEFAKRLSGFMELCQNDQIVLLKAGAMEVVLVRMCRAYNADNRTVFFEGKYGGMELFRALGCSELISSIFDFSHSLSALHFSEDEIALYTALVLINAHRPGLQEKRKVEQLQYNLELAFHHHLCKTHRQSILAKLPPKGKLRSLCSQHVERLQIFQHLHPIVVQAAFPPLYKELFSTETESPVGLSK
human RAR-related Orphan Receptor beta (RORb), RORB (gene 6096), sequence (Q92753 whole entry, looked up, the tested form may be a part): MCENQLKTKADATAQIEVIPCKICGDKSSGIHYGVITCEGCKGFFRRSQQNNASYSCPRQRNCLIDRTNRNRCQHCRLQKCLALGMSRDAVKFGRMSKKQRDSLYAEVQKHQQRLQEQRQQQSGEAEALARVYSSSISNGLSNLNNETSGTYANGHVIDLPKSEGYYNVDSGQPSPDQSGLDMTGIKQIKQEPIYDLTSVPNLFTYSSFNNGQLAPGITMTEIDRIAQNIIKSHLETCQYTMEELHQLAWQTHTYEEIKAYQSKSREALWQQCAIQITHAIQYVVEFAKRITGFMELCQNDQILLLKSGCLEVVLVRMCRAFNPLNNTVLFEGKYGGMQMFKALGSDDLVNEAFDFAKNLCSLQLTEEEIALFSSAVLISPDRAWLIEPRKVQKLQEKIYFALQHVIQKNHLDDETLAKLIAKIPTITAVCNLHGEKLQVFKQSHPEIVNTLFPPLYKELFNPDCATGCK
Retinoic acid receptor alpha (Homo sapiens), sequence (P10276 whole entry, looked up, the tested form may be a part): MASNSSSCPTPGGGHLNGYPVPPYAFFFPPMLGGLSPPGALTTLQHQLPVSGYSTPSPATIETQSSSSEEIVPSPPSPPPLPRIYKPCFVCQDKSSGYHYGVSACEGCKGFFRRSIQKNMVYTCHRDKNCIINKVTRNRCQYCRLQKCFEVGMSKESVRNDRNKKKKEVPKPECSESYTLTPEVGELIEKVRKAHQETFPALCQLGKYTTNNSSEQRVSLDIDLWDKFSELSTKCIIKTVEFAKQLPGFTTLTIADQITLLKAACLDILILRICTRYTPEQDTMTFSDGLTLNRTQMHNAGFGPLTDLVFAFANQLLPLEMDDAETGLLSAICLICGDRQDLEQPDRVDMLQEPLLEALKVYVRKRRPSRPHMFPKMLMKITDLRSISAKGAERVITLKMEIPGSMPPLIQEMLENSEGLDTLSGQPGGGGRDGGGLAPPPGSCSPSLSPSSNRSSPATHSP
human Retinoic Acid Receptor gamma (RARg), RARG (gene 5916), sequence (P13631 whole entry, looked up, the tested form may be a part): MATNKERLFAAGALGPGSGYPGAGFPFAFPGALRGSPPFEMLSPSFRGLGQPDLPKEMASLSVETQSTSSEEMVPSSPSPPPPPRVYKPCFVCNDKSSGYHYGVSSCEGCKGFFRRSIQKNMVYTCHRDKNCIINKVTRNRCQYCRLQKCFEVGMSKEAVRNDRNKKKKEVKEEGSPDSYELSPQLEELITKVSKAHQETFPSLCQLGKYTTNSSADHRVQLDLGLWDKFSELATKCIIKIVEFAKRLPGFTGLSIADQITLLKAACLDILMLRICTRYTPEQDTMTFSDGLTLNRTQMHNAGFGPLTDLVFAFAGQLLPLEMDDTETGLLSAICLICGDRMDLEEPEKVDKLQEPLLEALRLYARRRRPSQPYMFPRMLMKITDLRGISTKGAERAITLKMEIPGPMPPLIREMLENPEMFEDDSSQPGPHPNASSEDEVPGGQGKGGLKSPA
human Peroxisome Proliferator-activated Receptor alpha (PPARa), PPARA (gene 5465), sequence (Q07869 whole entry, looked up, the tested form may be a part): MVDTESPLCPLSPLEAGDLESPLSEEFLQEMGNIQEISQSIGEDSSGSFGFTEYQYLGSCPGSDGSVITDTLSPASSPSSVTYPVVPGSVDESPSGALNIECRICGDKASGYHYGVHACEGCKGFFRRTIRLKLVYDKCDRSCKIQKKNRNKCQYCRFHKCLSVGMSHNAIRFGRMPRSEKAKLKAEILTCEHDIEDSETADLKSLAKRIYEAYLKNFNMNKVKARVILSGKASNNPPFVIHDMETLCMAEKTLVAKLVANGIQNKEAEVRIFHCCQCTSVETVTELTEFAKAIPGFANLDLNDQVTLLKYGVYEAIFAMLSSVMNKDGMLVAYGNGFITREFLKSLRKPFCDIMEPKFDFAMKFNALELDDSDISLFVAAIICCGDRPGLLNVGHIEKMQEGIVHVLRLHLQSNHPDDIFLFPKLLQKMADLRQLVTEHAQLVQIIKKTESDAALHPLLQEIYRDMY

Turning to `C#CC(O)C(CC)CCCC` (configuration not stated), the call in [1], in experiment [4], in [5], in experiment [6], in experiment [7] and in experiment [8] was inactive. The outcome in experiment [9], in [10] and in experiment [13] was inactive. Also, the concentration at half-maximal activity (AC50) in [2] was 67.2 µM (active); in [3], 53.3 µM (active); in [11] it was 59.2 µM (active); in experiment [12] it was 25.5 µM (active).

For the compound `O=C(O)c1[nH]n(-c2ccc(S(=O)(=O)O)cc2)c(=O)c1N=Nc1ccc(S(=O)(=O)O)cc1`, the compound was classed as inactive in experiment [1], in experiment [2], in experiment [3], in [4], in experiment [5] and in [6]. Also, the result in experiment [7], in [8], in experiment [14], in experiment [9], in [10] and in experiment [13] was inactive.

Consider `CC(C)OC(=O)C(C)(C)Oc1ccc(C(=O)c2ccc(Cl)cc2)cc1`, for which the outcome in [1], in [2], in experiment [5], in experiment [7], in experiment [9] and in experiment [15] was inactive. Besides, the concentration at half-maximal activity (AC50) in [3] is 25 µM (active); in [4] it was 19.8 µM (active); in experiment [6], 30.6 µM (active); in experiment [8] it was 32.4 µM (active); in experiment [10], 15.8 µM (active); in experiment [12] it was 5.53 µM (active).

In the case of `O=C1OC(c2ccc(O)cc2)(c2ccc(O)cc2)c2ccccc21`, the AC50 in experiment [1] was 180 µM (active); in [2] it was 176 µM (active); in experiment [3] it was 177 µM (active); in [4] it was 26.2 µM (active); in experiment [6] it was 14.6 µM (active); in experiment [7], 29.7 µM (active). Further, the figures for the half-maximal activity concentration (AC50) in [10] and in [12] were 15 µM (active) and 0.604 µM (active), respectively. Besides, the result in [5], in experiment [8], in [9], in experiment [16] and in experiment [17] was inactive.

As for `CC1(C)C(=O)NC(=O)N1CO`, the compound was called inactive in experiment [1], in [2], in [3], in [4], in experiment [5] and in experiment [6]. The result in experiment [7], in experiment [8] and in experiment [9] was inactive. The AC50 in experiment [10] was 5.5 µM (active).

For `CO[C@@H]1COCC[C@@H]1N[C@@H]1CC[C@@](C(=O)N2CCc3ncc(C(F)(F)F)cc3C2)(C(C)C)C1`, the result in [1], in experiment [2], in experiment [3], in experiment [4], in experiment [5] and in experiment [6] was inactive. Also, the result in [7], in [8], in experiment [9], in experiment [10], in experiment [11] and in experiment [12] was inactive. Moreover, in [15], the outcome was inactive.

On to `CC(=O)S[C@H](C(=O)N[C@H]1Cc2ccccc2[C@H]2CCC[C@@H](C(=O)O)N2C1=O)C(C)C`, for which the compound was classed as inactive in [1], in [2], in experiment [3], in experiment [4], in experiment [5] and in experiment [6]. Further, the outcome in experiment [7], in [8], in experiment [9], in experiment [10], in [11] and in experiment [12] was inactive.

For the compound `CN(C)CCCN(C)CCCN(C)C`, the call in experiment [1], in experiment [2], in experiment [3], in experiment [4], in experiment [5] and in [6] was inactive. Moreover, the outcome in [7], in [8], in experiment [9], in [10], in experiment [11] and in experiment [12] was inactive.
